Bioassay records deposited in PubChem BioAssay by National Center for Advancing Translational Sciences (NCATS).
Hits are enriched below; roughly 19% of the tested compounds scored in any of these assays.
IL-1B inflam inh: inflammasome signaling inhibition, IL-1 beta readout. THP-1 LPS/ATP IL-1B secretion, AlphaLISA, 16 h; stronger effect = lower value. activity change, % at 57.5 µM. hit rate 4.7% among 360,000; in the data active = activity change below about -50%; inconclusive = mostly about -30% to -49%
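THP-1 cells pretreated 1 hr with compounds (up to 57.5 uM final), then stimulated with LPS (250 ng/mL final) plus ATP (1.25 mM final); secreted IL-1B measured by AlphaLISA after 16 hr, decreased signal indicating inhibition.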
DT40 TDP1 no CPT: qHTS for Inhibitors of human tyrosyl-DNA phosphodiesterase 1 (TDP1): qHTS in cells in absence of CPT; Potency, µM (highest dose often 46.2 µM), for inactives: top-dose activity change, negative = growth inhibition, actives largely listed as inhibitors; DT40 Tdp1-/- hTDP1 cells, no CPT, ATP luminescence, 48 h; hit rate 15% among 420,000; AID 686978, 2013; also: potency is read from the fitted curve at half-maximal effect; nearly all actives have a fitted effect of over 55% in size
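Seeded 400 DT40-hTDP1 cells/well (vehicle DMSO, no 20 nM CPT); pinned compounds; ≥48 hr at 37 °C; CellTiter-Glo luminescence as viability measure.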
HT1080NT lethal: kills 2HG-producing HT-1080-NT fibrosarcoma cells; HT-1080-NT fibrosarcoma viability, CellTiter-Glo ATP luminescence, 48 h; Potency, µM (highest dose often 46.1 µM), without a hit: at the highest dose activity, negative = less viability, actives largely listed as cytotoxic; hit rate 1.6% among 360,000; AID 686970;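 also: NT is the 2HG producing partner of a matched IDH1 knockdown line; potency is read from the fitted curve at half-maximal effect; 0% = DMSO-treated cells and -100% = media-only wells without cells; nearly all actives have a fitted effect of over 55% in size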
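A 48-hour cytotoxicity screen used HT-1080-NT cells plated 2 hours before compound delivery. ATP-based CellTiter-Glo luminescence measured viability, normalized to DMSO and no-cell controls.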
uPA generation: cell surface uPA generation inhibition | cell surface uPA generation assay, qHTS | Potency, µM (doses to about 38.3 µM), for the others: top-dose activity change, negative = inhibition, hits mostly inhibitors | hit rate 0.31% among 330,000 | AID 540303; active = well fitted inhibition curve with a large enough effect; inconclusive = small, poorly fitted or top-dose-only effect; inactive = no such curve, though single readings can be large or run the other way; tested in mouse RAW 264.7 cells; also: potency is read from the fitted curve at half-maximal effect; nearly all actives have a fitted effect of over 55% in size
HT1080 IDH1KD tx: toxicity to HT-1080 IDH1 knockdown cells (counter line); hit rate 2% among 360,000; HT-1080 IDH1 knockdown viability, ATP luminescence, 48 h; AID 686971; Potency, µM (doses to about 46.1 µM), for inactives: at the highest dose activity, negative = toxicity, hits mostly cytotoxic;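 also: potency is read from the fitted curve at half-maximal effect; 0% = DMSO wells and -100% = cell-free medium wells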
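Knockdown cells (IDH1KD HT-1080) received compounds 2 h after plating at 750 cells/well and were kept 48 h at 37 °C in 5% FBS RPMI. A CellTiter-Glo luminescence read gave % activity for curve fitting.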
DT40 TDP1 CPT: growth inhibition of DT40 Tdp1-/-;hTDP1 cells with camptothecin (screen for TDP1 inhibitors) | chicken DT40 Tdp1-/-;hTDP1 cells + 20 nM CPT, ATP luminescence, 48 h | Potency, µM (top dose mostly 46.2 µM), inactives show at the highest dose activity change, negative = growth inhibition, most hits filed as inhibitors | hit rate 12% among 420,000; also: potency is read from the fitted curve at half-maximal effect; nearly all actives have a fitted effect of over 55% in size
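Chicken DT40 Tdp1-/- cells stably complemented with human TDP1 were seeded at 400 cells/well in medium containing 20 nM camptothecin, exposed to pin-transferred compounds, and grown at 37 °C for at least 48 hr. Viability was read as ATP luminescence.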
Numbers without * were called inactive; ? = inconclusive; · = no result shown; [ ] = remark or other dose. Unless noted, calls follow the shape of the dose curve; as a rule, active = well fitted curve in the direction sought with a large enough effect; inconclusive = small, poorly fitted or top-dose-only effect, or another doubt; inactive = no such curve, though single readings can be large; an effect the other way counts as inactive or inconclusive. Unless noted, % is scaled to controls: 0 for no effect and ±100 for the full control effect.

SMILES | IL-1B inflam inh | DT40 TDP1 no CPT | HT1080NT lethal | uPA generation | HT1080 IDH1KD tx | DT40 TDP1 CPT
COc1cccc(NC(=O)N(Cc2c[nH]c3ccccc23)C2CCCCC2)c1 | · | 18µM* | · | · | · | 8.2µM*
COc1ccc(CNC(=O)C2(CC3CC(c4ccccc4)=NO3)CCN(C(=O)Cc3ccc(F)cc3)CC2)cc1 (stereo not drawn) | ? | ? | 0% | 5% | -10% | ?
CCCCCC(=O)N1C[C@@H](O)[C@H](n2cc(-c3ccc(F)cc3)nn2)C[C@@H]1c1ccc(C)cc1 | -16 | 18µM* | -5% | · | -11% | ?
NS(=O)(=O)c1ccc(CCNC(=O)CSCC(=O)Nc2ccc(Cl)cc2)cc1 | 10 | 3% | 4%[9.24 µM] | -4% | -6% | -11%
CCc1cccc(NC(=O)C(c2ccccc2)N2Cc3ccccc3C2=O)c1 (stereo not drawn) | · | -23% | · | · | · | ?
Cc1cccc(/C(N)=N/OC(=O)N2c3ccccc3Sc3ccccc32)c1 | 0 | 21µM* | -17% | -5% | -12% | ?
CCc1ccc(C2=NN(c3ccc(S(N)(=O)=O)cc3)C(c3ccc(F)cc3)C2)cc1 (stereo not drawn) | -87* | ? | ? | 5% | ? | 18µM*
CCNc1nc2c(c(=O)n(C)c(=O)n2C)n1Cc1ccc(F)cc1 | · | 1µM* | · | · | · | 2.1µM*
O=C(NC(Cc1ccccc1)C(=O)O)/C(=C/c1ccccc1)NC(=O)c1cccc(Br)c1 (stereo not drawn) | 0 | -14% | -4% | 4% | 13% | 12%
CC(=O)N1CCN(c2ncnc3ccccc23)CC1 | -3 | -26% | 1% | 1% | 10% | 0%
COc1ccc(S(=O)(=O)NC2CC(C)(C)NC(C)(C)C2)cc1C(C)C | -24 | ? | -8% | 0% | 0% | ?
COc1cc(-c2cc(C(=O)Nc3cccc(S(=O)(=O)N(C)C)c3)c3ccccc3n2)cc(OC)c1OC | 19 | -24% | ? | 3% | ? | -2%
CO[C@H]1[C@H](NC(=O)c2ccco2)c2ccccc2C12CCN(Cc1cc(Cl)ccc1O)CC2 | · | 23µM* | · | · | · | -1%[9.04 µM]
CC1Cc2cc(/C(O)=C3/C(=O)C(=O)N(CCCn4ccnc4)C3c3cccc([N+](=O)[O-])c3)ccc2O1 (stereo not drawn) | -4 | 1% | 13% | 2% | 11% | -1%
COc1ccc(C(OCC(O)CNCCc2ccc(S(N)(=O)=O)cc2)c2ccc(OC)cc2)cc1 (stereo not drawn) | -68* | ? | -25% | 2% | ? | ?
CCOC(=O)c1c(C)[nH]c(C)c1S(=O)(=O)N(C)CC(=O)N1CCN(c2ccc(Cl)cc2)CC1 | · | ? | · | · | · | 15µM*
S=c1[nH]c2ccccc2n1CCc1ccncc1 | -61* | ? | 3% | -5% | 1% | -18%
CCc1ccc(OC)c(S(=O)(=O)Nc2ccc(Cc3ccncc3)cc2)c1 | -76* | 8.2µM* | ? | -5% | ? | 7.3µM*
O=C(CSc1nc(=O)n(Cc2ccco2)c2c1CCC2)NCc1ccc(F)cc1 | · | -16% | · | · | · | -22%
COc1ccc(Oc2ncc3nc(-c4cc(F)cc(F)c4)c(=O)n(C)c3n2)cc1 | · | -23% | · | · | · | -3%
COC(=O)c1cc2oc3ccccc3c2n1CC(=O)Nc1ccc(OC)c(OC)c1 | · | -8% | · | · | · | -20%
Cc1ccccc1CN1CCN(S(C)(=O)=O)CC1 | -5 | -11% | -7% | -1% | -3% | 0%
Cc1cc(SCC(=O)Nc2ccc(C(F)(F)F)cc2)nc(=O)[nH]1 | · | -23% | · | · | · | -16%
N#CN1CCC(NS(=O)(=O)c2ccc(C(F)(F)F)cc2)C1 (stereo not drawn) | · | · | · | -8% | · | ·
O=C(Nc1nc(-c2ccc([N+](=O)[O-])cc2)cs1)C1=COCCO1 | -8 | 9.2µM* | 9% | · | -1% | -25%
SMILES | IL-1B inflam inh | DT40 TDP1 no CPT | HT1080NT lethal | uPA generation | HT1080 IDH1KD tx | DT40 TDP1 CPT
O=C(c1cccs1)N1CCc2c([nH]c3ccccc23)C1c1ccccn1 (stereo not drawn) | ? | 8% | -1% | 2% | -9% | -17%
Cc1ccc(-n2ncc3c(N4CCC(C(N)=O)CC4)ncnc32)c(C)c1 | -18 | 1% | -4% | -1% | 0% | ?
CCCOc1ccc2c(c1)C(=NN=C(N)N)c1cc(OCCC)ccc1-2 | -97* | 23µM* | ? | -4% | ? | 26µM*
Cc1ccc(-c2csc(=Nc3cccnc3)n2CCCn2ccnc2)cc1C | ? | 12µM* | -6% | -7% | -20% | 16µM*
CCc1ccccc1Oc1nc(NCc2ccccc2)nc2ccsc12 | 37 | ? | ? | · | ? | ?
CCCCn1nc(C(=O)NCC(c2cccs2)N2CCOCC2)c2ccccc2c1=O (stereo not drawn) | 6 | 21µM* | 0% | 11µM* | -1% | ?
O=C(c1ccccc1C(F)(F)F)N1CCOc2c(cc(-c3nc4ccccc4s3)cc2OC2CCOC2)C1 (stereo not drawn) | · | -5% | · | · | · | 23%[9.04 µM]
O=C(c1ccc(Br)s1)N(Cc1cccnc1)c1nc2ccc(F)cc2s1 | · | -21% | · | · | · | -28%
CO/C=C\C=C/c1nnn(-c2ccc(Cl)cc2)n1 | -14 | 23µM* | 18% | 3% | ? | ?
Cc1cc(C)c(NC(=O)CSc2nc(=O)n(Cc3ccncc3)c3c2CCC3)c(C)c1 | · | 5% | · | · | · | 9%
CN1CCN(C(=O)C2CCN(c3ncc(C(F)(F)F)cc3Cl)CC2)CC1 | 23 | 21µM* | -11% | -2% | -3% | ?
CCOC(=O)C1(Cc2ccccc2)CCN(Cc2cccc3c2OCO3)CC1 | -53* | ? | -3% | -1% | 3% | -20%
COC(=O)c1ccc(C(=O)NC(=S)Nc2nc3c(s2)CCCC3)cc1 | 29 | 16µM* | -1% | 0% | 0% | ?
O=C(O)[C@H]1/C(=C/CO)O[C@@H]2CC(=O)N21 | · | -14% | · | · | · | -1%
Cc1ccc(CNC(=O)CCCn2nc(C)c3c(C)n(-c4ccccc4)nc3c2=O)cc1 | ? | ? | 6% | 0% | 6% | ?
